Source: PubChem BioAssay (Sanford-Burnham Center for Chemical Genomics)
CYP2C9 inh – blockers of cytochrome P450 2C9 activity – biochemical, luminescence, ADME assay, primary screen; inhibition, % at 5 µM; AID 777, 2007; P11712; 20% of 96,000 active; CYP2C9 Supersomes, luciferin-H conversion;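 active = blocking of liver enzyme CYP2C9 beyond about 50% at 5 µM, limit read from the data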
Target sequence (P11712 whole entry, looked up): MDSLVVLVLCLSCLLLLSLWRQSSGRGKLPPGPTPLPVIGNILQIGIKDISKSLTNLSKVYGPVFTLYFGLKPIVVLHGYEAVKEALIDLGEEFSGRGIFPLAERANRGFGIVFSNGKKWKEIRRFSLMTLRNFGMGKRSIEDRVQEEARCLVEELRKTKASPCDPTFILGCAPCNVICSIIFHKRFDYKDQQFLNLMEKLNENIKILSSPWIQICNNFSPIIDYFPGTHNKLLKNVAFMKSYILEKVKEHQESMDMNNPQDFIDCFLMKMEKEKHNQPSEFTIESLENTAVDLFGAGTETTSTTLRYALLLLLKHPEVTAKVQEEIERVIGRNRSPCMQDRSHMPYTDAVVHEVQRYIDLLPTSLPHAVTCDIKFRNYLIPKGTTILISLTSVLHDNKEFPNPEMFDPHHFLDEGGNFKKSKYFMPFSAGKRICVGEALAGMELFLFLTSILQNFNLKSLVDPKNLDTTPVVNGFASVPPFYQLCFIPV
PLAP activator – PLAP enzyme activators, biochemical, luminescence, HTS; Alkaline phosphatase, placental type (Homo sapiens), P05187; purified PLAP enzyme, luminescent substrate read-out; hits give high values; activation fold at 20 µM; 1.2% of 96,000 active; in the data active = activation fold above about 2
CYP2C19 activ – human CYP2C19 activators, primary screen, biochemical, luminescence; recombinant CYP2C19, luciferin-H EGE luminescence; hits give high values; 0 = fully inhibited enzyme, 1 = untreated enzyme; activation factor at 5 µM; 96,000 tested, under 10 active; AID 1025, 2008;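 active = activation factor of at least 2 at 5 µM in the primary screen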;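 note: 0 = wells with 2.5 mM tranylcypromine and 1 = vehicle-only wells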
CYP2C9 act – human CYP2C9 activators, primary screen, biochemical, luminescence | AID 1024, 2008 | recombinant CYP2C9, luciferin-H conversion; hits give high values; factor 1 = untreated enzyme, 0 = blocked | 1.4% of 96,000 active | activation factor at 5 µM;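 active = activation factor of 2 or more for CYP2C9 at a 5 µM dose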;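 note: 0 = sulfaphenazole-blocked wells and 1 = vehicle-only wells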
CYP2C19 inh – blockers of cytochrome P450 2C19 activity – biochemical, luminescence, ADME assay, primary screen. P33261. CYP2C19 Supersomes, luciferin-H EGE luminescence, 30 min. inhibition, % at 5 µM. 21% of 96,000 active. AID 778, 2007;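 active = CYP2C19 inhibition above a set limit at 5 µM in the primary screen, cut at about 50% in these data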;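 note: plate controls were negative control wells for no effect and 2.5 mM tranylcypromine positive control for full effect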
* = called active by the depositor. Only some compounds are listed: those with a hit (about 31% of all), similar ones and a draw of the others.

SMILES	CYP2C9 inh	PLAP activator	CYP2C19 activ	CYP2C9 act	CYP2C19 inh
O=C(O)c1ccc2[nH]c3c(c2c1)CSCC3	-5.9	1	1.1	1.1	-13.5
O=S(=O)(c1ccc2c(c1)OCCO2)N1CCC(c2nc3ccccc3s2)CC1	-31.3	0.9	0.9	1.3	8.0
N#Cc1nc(COc2ccccc2Cl)oc1NCc1cccnc1	35.5	1.1	0.1	0.6	91.4*
COCCOc1cc(-n2ccnc2SC)c(Cl)cc1Cl	13.7	1.2	0.3	0.9	67.6*
COc1ccc2occ(C(=O)c3coc4ccc(O)c(CN(C)C)c34)c2c1	22.7	1.3	0.9	0.8	14.5
CCN(c1nc(C)cc(OC)n1)S(=O)(=O)c1ccccc1	19.9	0.9	0.2	0.8	76.0*
Cn1c(/C(C#N)=C/C2CC=CCC2)nc2ccccc21 (stereo not given)	13.8	1.1	0.4	0.9	58.0*
CCOc1c2ccc(C(=O)NCC34CC5CC(CC(C5)C3)C4)cc2nn1CC	25.4	1.3	0.9	0.7	7.1
CC(C)COC(=O)n1c(SCC(=O)N(C)C)nc2ccccc21	77.5*	1.7	0.4	0.2	64.7*
O=C1c2ccccc2C(=O)N1CC(=O)N1c2ccccc2CCc2ccccc21	8.2	0.9	1	0.9	3.0
CS(=O)(=O)N1CCc2cc(S(=O)(=O)Nc3ccc4c(c3)OCCO4)ccc21	46.8	1.1	0	0.5	98.6*
COc1ccc(N2C(=O)C3CCCN3C2c2cccc(F)c2)cc1Cl (stereo not given)	7.6	1.1	0.9	0.9	8.1
COc1ccc(Cc2nc(-c3cccs3)no2)cc1OC	65.1*	1.5	0.2	0.3	78.0*
CCNC(=S)NNC(=O)c1cc(C)on1	-13.0	1.7	1.2	1.1	-15.1
Cc1ccc(-c2nn3c(C)nnc3s2)cc1NC(=O)c1cccnc1	60.0*	1.2	0.5	0.4	50.5*
CCN(CCNC(=O)c1cccc(N2CCCC2=O)c1)c1ccccc1	-10.2	1.4	0.1	1.1	89.1*
O=C(Nc1cc(Cl)ccc1Cl)c1ccc(OC(=O)c2ccco2)cc1	-51.3	0.7	1.1	1.5	-7.5
O=C(c1ccccc1OCc1ccccc1Br)N1CCN(c2ncccn2)CC1	98.9*	1.8	0	0	97.1*
CCc1cccc2c(C#N)cn(CC(=O)NCCOC)c12	0.7	1	0.7	1	32.6
CC(C)OC(=O)c1cc2ccccc2oc1=O	-1.7	1.1	0.9	1	6.7
N#Cc1nc(COc2ccc(Cl)cc2)oc1N1CCCCCC1	97.0*	0.9	0.1	0	89.1*
CCCCn1c(SCC(=O)OCC)nnc1-c1ccoc1C	55.2*	1.1	0.9	0.4	10.8
COC(=O)COc1ccc(S(=O)(=O)N2CCN(c3ccccc3F)CC2)cc1C	25.5	1.2	0.6	0.7	42.7
O=C(COC(=O)c1ccc(S(=O)(=O)Nc2ccccc2)cc1)NCc1ccco1	75.1*	1.1	0.6	0.2	41.6
CCOC(=O)C1(S(=O)(=O)c2ccc(Cl)cc2)CCN(Cc2ccc(C)cc2)CC1	99.4*	1.3	0.1	0	91.5*
SMILES	CYP2C9 inh	PLAP activator	CYP2C19 activ	CYP2C9 act	CYP2C19 inh
CCN1CCN(C(=O)c2ccc(Cn3c(=O)[nH]c4cc(OC)c(OC)cc4c3=O)cc2)CC1	-10.0	1.7	1	1.1	-3.9
CCN1C(=O)/C(=C2/SC(C)=C(C)N2CC)SC1=S	21.8	1	0.6	0.8	41.4
Cc1nc2ccccc2n1CC(O)Cn1c2ccccc2c2ccccc21 (stereo not given)	78.2*	1.6	0.2	0.2	75.4*
O=C(CC1Oc2ccccc2NC1=O)NCCCN1CCCC1=O (stereo not given)	-35.3	1	1.2	1.4	-19.4
C=CCn1c(SCC(=O)Nc2ccc(C(=O)OCC)cc2)nnc1-c1cccs1	5.4	0.9	1.1	0.9	-8.5
Cc1cccc(-n2c(C)cc(/C=N/NC(=O)c3cccc([N+](=O)[O-])c3C)c2C)c1	44.5	1.2	0.7	0.6	34.6
COc1ccccc1CNc1n[nH]c(NCc2ccccc2OC)n1	-46.6	1.6	1.1	1.5	-8.0
